KinaseGlo FLuc: blocks Kinase-Glo luciferase, a counter-screen artifact. Q27757. Kinase-Glo luciferase, ATP luminescence, 8 min. Potency, µM (titrated, usually from 38.3 µM), inactives show at the highest dose activity change, negative = inhibition, most hits filed as inhibitors. actives 0.28% (n = 200,000). AID 1379; note: % is set by controls: 0 for no effect and ±100 for the full control effect; nearly all actives have a fitted effect of over 60% in size
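Inhibition of Kinase-Glo luciferase light generation was assessed at 10 uM ATP in pH 7.2 imidazole buffer, with luminescence measured after eight minutes at ambient temperature.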
SMN2 splice enh: increases expression of the SMN2 splice variant; HEK293 SMN2-luciferase splicing reporter, luminescence, 30-36 h; Potency, µM (series often up to 46.1 µM), for the others: at the top dose activity change, positive = activation, actives largely listed as activators; actives 2.8% (n = 210,000); note: % of control where 0% means no effect; nearly all actives have a fitted effect of over 55% in size
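HEK293 cells carry an SMN2 […]–luciferase reporter in which exon 7 inclusion puts luciferase in frame. Cells were plated 10-12 h before compound addition, then incubated 30-36 h at 37C. ONE-Glo luminescence was read; sodium butyrate at 4.5 mM final served as control.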
NPC1 promoter act: activates the NPC1 promoter; Potency, µM (doses to about 9.22 µM), for the others: at the highest dose activation, usual class: activators; Huh7 NPC1 promoter luciferase reporter, 24 h; AID 485313; actives 2.4% (n = 320,000); note: % of control where 0% means no effect; nearly all actives have a fitted effect of over 60% in size
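Luminescence from an NPC1 promoter-driven luciferase reporter in stably transfected Huh7 cells was measured after 24 h compound treatment at 37 °C, followed by 10 min ambient incubation with luciferase detection reagent.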
Rab9 prom act: activators of Rab9 promoter; Huh7 Rab9 promoter-luciferase reporter, luminescence, 24 h; Potency, µM (top dose mostly 9.22 µM), for the others: at the highest dose activation, negative = inhibition, actives largely listed as activators; actives 2.8% (n = 320,000); note: % of control where 0% means no effect; nearly all actives have a fitted effect of over 60% in size
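Luminescence read-out: Huh7 cells stably expressing Rab9-luciferase, treated 24 h with compound at 37 °C, then lysed with luciferase reagent for 10 min at ambient before reading.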
FLuc modulator: firefly luciferase modulation, counter-screen for miR-21 project; P08659; purified FLuc, Km substrates, luminescence inhibition; Potency, µM (highest dose often 57.5 µM), without a hit: at the highest dose activity change, negative = inhibition, actives largely listed as inhibitors; actives 6.9% (n = 360,000); AID 588342;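 note: plate controls were vehicle for no effect and reference inhibitor for full effect; nearly all actives have a fitted effect of over 55% in size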
Target sequence (P08659 whole entry, looked up): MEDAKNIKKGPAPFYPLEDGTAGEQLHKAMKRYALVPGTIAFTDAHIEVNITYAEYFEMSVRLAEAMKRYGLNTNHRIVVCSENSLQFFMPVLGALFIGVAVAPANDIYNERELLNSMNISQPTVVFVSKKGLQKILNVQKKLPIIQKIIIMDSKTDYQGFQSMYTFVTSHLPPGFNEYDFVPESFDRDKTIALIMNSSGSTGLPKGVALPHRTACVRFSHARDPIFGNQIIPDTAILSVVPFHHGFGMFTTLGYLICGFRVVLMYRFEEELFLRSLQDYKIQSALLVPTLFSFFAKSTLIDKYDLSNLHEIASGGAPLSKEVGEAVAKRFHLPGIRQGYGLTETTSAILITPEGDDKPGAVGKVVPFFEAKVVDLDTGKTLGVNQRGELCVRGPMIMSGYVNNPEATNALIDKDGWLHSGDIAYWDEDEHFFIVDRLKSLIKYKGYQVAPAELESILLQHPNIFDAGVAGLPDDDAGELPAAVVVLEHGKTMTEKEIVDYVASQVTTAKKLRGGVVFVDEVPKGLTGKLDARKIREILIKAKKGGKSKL
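Purified P. pyralis luciferase, 10 nM final, with Km-level 10 uM D-luciferin and 10 uM ATP in 50 mM Tris acetate pH 7.5, 10 mM Mg acetate, 0.01% Tween-20, 0.05% BSA; 6-point qHTS titration about 60 µM downward; luminescence read.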
ELG1 genotox: inducers of genotoxicity in HEK293T ELG1-luciferase cells. AID 504466. HEK293T ELG1-luciferase reporter, luminescence, 16 h. actives 1.3% (n = 330,000). Potency, µM (top dose mostly 46 µM), inactives show top-dose activity change, positive = activation, actives largely listed as activators; note: % of control where 0% means no effect; nearly all actives have a fitted effect of over 60% in size
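ELG1-luciferase HEK293T cells, 2,000/well; compound pinned in; 16 hr, 37 °C, 5% CO2; ONE-Glo, 30 min RT; luminescence on CCD imager.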
The depositor's hits bear a star; u = inconclusive; x = no result given; [ ] = another dose, or the depositor's remark. The list is not random: actives were taken first. Their share in the collection is about 7.3%. Calls come from the whole dose curve; as a rule, active = well fitted curve in the direction sought with a large enough effect; inconclusive = small, poorly fitted or top-dose-only effect, or another doubt; inactive = no such curve, though single readings can be large; an effect the other way counts as inactive or inconclusive. Potency is the fitted concentration of half-maximal effect.

SMILES | KinaseGlo FLuc | SMN2 splice enh | NPC1 promoter act | Rab9 prom act | FLuc modulator | ELG1 genotox
Nc1ccccc1-c1ccccc1 | x | -7% | x | x | x | x
CCc1ccc(CCN2CCCCC2)nc1 | -2%[7.66 µM] | 1%[9.22 µM] | x | x | x | x
Cc1ccc2c(c1N)C(=O)c1ccccc1C2=O | x | u | 3.2µM* | u | 4.3µM* | u
Nc1c(C(=O)Nc2ccc(Cl)cc2)sc2nc3c(cc12)N1CCC3CC1 | x | -5% | x | x | -15% | x
COc1cc(/C=C/C(=O)c2c(O)n(CCc3ccccc3)c(=O)[nH]c2=O)ccc1O | -14% | -63% | -1% | -8% | 6.7µM* | -3%
O=C(Nc1ccc(Cl)cc1)OC1CN2CCC1CC2 (stereo not given) | x | x | u | u | 15µM* | u
Cc1cc(C=C2C(=O)NC(=S)NC2=O)c(C)n1-c1ccc2c(c1)OCO2 | u | 19% | 3% | -3% | 3.4µM* | -4%
CN(C)c1ccc(N)cc1 | x | -13% | x | x | x | x
O=C(O)C[SH+]CC(=O)O.O=C(O)C[SH+]CC(=O)O.[Cu] | 2%[7.66 µM] | 2%[9.22 µM] | x | x | x | x
O=C1NC(=O)N(c2cccc(Br)c2)C(=O)/C1=C/c1ccsc1 | x | x | -2% | -7% | 17µM* | 0%
CCOC(=O)CC(SP(=O)(OC)OC)C(=O)OCC (stereo not given) | x | -4% | x | x | x | x
O=P(O)(O)CCP(=O)(O)O | -1%[7.66 µM] | -16%[9.22 µM] | x | x | x | x
CCN(CC)C(=O)Oc1ccc2cc(Br)ccc2c1 | -2% | 2% | 8% | 22% | 21µM* | u
Cc1cc(/C=C2\C(=O)NC(=S)N(C)C2=O)c(C)n1C1CCCCC1 | -3% | 1% | -2% | -4% | 0.48µM* | u
COc1ccc(C(=O)CCNc2ccc(F)cc2)cc1 | x | x | u | 2.8µM* | u | u
COC[C@H]1OC(=O)c2coc3c2[C@@]1(C)C1=C(C3=O)[C@H]2CCC(=O)[C@@]2(C)C[C@H]1OC(C)=O | -16% | x | x | x | x | x
Nc1ccc(Oc2cccc(Oc3ccc(N)cc3)c2)cc1 | 10% | -50% | -21% | -13% | 19µM* | -12%
Cc1nc2ccc(OC(=O)c3ccccc3)cc2s1 | x | x | 1% | -4% | 8.5µM* | -4%
O=c1[nH]c(=S)[nH]c(O)c1N=Nc1cc2c(cc1[N+](=O)[O-])OCO2 | -5% | 8% | -4% | 10% | u | 0%
C[C@@H]1[C@@H](C)N1C[C@H](O)Cn1ccnc1[N+](=O)[O-] (stereo not given in full) | 2%[7.66 µM] | 0%[9.22 µM] | x | x | x | x
COc1ccc(C(=O)C23CN4CN(CN(C4)C2)C3)cc1 | x | x | -5% | -9% | 0% | 0%
O=C(O)c1cc[c]([Hg][Cl])cc1 | u | 0% | 9%[46.1 µM] | 7%[46.1 µM] | 6.7µM* | -2%
COc1ccc(-c2nc3ccccc3c(=O)o2)cc1 | u | 11µM* | u | u | 1.2µM* | u
COc1cccc(-n2c(=S)[nH]c3ccccc3c2=O)c1 | 6% | 9% | 0% | 2% | 3% | 7%
CN(C(=O)Oc1ccc(F)cc1)c1ccccc1 | x | x | 0% | 1% | 3% | 0%
SMILES | KinaseGlo FLuc | SMN2 splice enh | NPC1 promoter act | Rab9 prom act | FLuc modulator | ELG1 genotox
COc1ccc(-c2nc(CSCC(=O)N3CCN(c4ccc(F)cc4)CC3)c(C)o2)cc1 | x | -57% | x | x | -12% | x
O=S(=O)(NCCO)c1cc[c]([Sb])cc1 | -4%[7.66 µM] | -4%[9.22 µM] | x | x | x | x
Cc1cc2oc(=O)cc(-c3cc4ccccc4o3)c2cc1OC(=O)N(C)C | x | x | -13% | -5% | 2% | 1%
Cc1ccc(Cl)cc1N1CCN(C(=O)C2CCCN(S(=O)(=O)c3ccc(Br)s3)C2)CC1 (stereo not given) | x | -32% | x | x | 1% | x
CC(=O)[O][Hg][c]1ccccc1 | 13µM* | -104% | x | x | x | x
O=C(/C=C/c1ccccc1)C1C(=O)c2ccccc2C1=O | -13% | 10µM* | 4µM* | 2.2µM* | 0.38µM* | 15%
COC(=O)C(O)C(O)(CCC(C)C)C(=O)OC1C(OC)=CC23CCCN2CCc2cc4c(cc2C13)OCO4 (stereo not given) | 0%[39.9 µM] | x | x | x | x | x
CCCCC[CH2][Hg][S]C1=C2N=CNC2NC(N)=N1 (stereo not given) | -5%[7.66 µM] | -48%[9.22 µM] | x | x | x | x
O=C1NC(=O)C(=Cc2cc3c(cc2[N+](=O)[O-])OCO3)C(=O)N1 | -3% | 3% | 0% | 1% | -23% | 0%
N#Cc1cccc(NC(=O)c2sc3nc4c(cc3c2N)N2CCC4CC2)c1 | x | x | x | x | 12µM* | x
Nc1c2c(nc3ccccc13)CCN(Cc1ccccc1)C2 | x | x | 12% | -3% | 24µM* | -4%
CN(C)C(=O)Cl | x | -2% | x | x | x | x
C[C@H]1CC[C@@]2(NC1)O[C@@H]1C[C@@H]3[C@@H]4CC=C5C[C@@H](O)CC[C@]5(C)[C@@H]4CC[C@]3(C)[C@H]1[C@@H]2C | -3%[7.66 µM] | -3%[9.22 µM] | x | x | x | x
COc1ccc(NC2CC(=O)N(C(C)C)C2=O)cc1 (stereo not given) | -2% | 16µM* | u | 3.2µM* | 15µM* | 4.1µM*
COc1cccc(NC(=O)CCc2nc(-c3ccc(C(C)(C)C)cc3)no2)c1 | x | -72% | x | x | 2.7µM* | x
CC(C)(C)c1csc(NC(=O)Nc2ccccc2)n1 | -3% | 7.9µM* | 4µM* | 1.8µM* | 3.4µM* | -1%
COc1ccc(C(=O)Nc2sc3c(c2C(=O)O)CC(C)(C)OC3)cc1 | -1% | -36% | -1% | -8% | 17µM* | -7%
COc1ccc(C(=O)C(C)(C)NO)cc1 | -6% | -7% | -2% | 1% | 0% | -4%
CC(C)[C@]1(O)[C@@H](OC(=O)c2ccc[nH]2)[C@]2(O)[C@@]3(C)C[C@@]4(O)O[C@@]5([C@H](O)[C@@H](C)CC[C@]35O)[C@]2(O)[C@]41C | -1%[7.66 µM] | -2%[9.22 µM] | x | x | x | x
CCOC(=O)c1ccccc1C(=O)OCC | x | -6% | x | x | x | x
Cc1ccc2nc(NC(=O)c3cccn(Cc4ccccc4F)c3=O)sc2c1 | x | x | x | x | 6% | x
COc1ccc(-c2cc(=NCCCCCC(=O)O)c3cc(C)ccc3o2)cc1 | 3% | 8% | -1% | -6% | 3% | u
C[C@H](c1ccccc1)N1CCN([C@@H](C)c2ccccc2)CC1 | -6%[7.66 µM] | -9%[9.22 µM] | x | x | x | x
Nc1c(C(=O)Nc2ccc(F)c(Cl)c2)sc2nc3c(cc12)N1CCC3CC1 | x | -45% | x | x | 8.5µM* | x
O=C1NC(=O)N(c2cccc(Cl)c2)C(=O)/C1=C\c1ccc(Sc2nc3ccccc3[nH]2)o1 | -7% | 7% | -2% | -1% | 24µM* | 0%
O=C(CN1CCCCC1)c1ccccc1Cl | 1% | -8% | 3% | 14% | 19µM* | 4%
CC1=C/C(=N\NC(=S)NCCc2ccccc2)CC(C)(C)C1 | 3% | u | 25% | 29% | 21µM* | 13%
Nc1c2c(nc3sc4c(c13)CCCCC4)CCCC2 | -12% | 11µM* | 4µM* | u | 6µM* | -5%
O=C(O)c1cccc(Cl)c1 | x | 5% | x | x | x | x
CC1=C(O)C(=O)[C@H]2O[C@@H]2C1=O | -2% | x | x | x | x | x

Screens as filed in PubChem.
